From ChEMBL document CHEMBL1961873, “Compounds: GSK PKIS; Assays: Nanosyn kinase panel” (2012)

Tests used:
[1] = target: Mitogen-activated protein kinase kinase kinase kinase 4 (Homo sapiens) (UniProt O95819); conditions: at 1 µM;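 further: reported figure is an averaged inhibition value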
[2] = target: Dual specificity mitogen-activated protein kinase kinase 1 (Homo sapiens) (UniProt Q02750); conditions: at 0.1 µM
[3] = target: Dual specificity mitogen-activated protein kinase kinase 1 (Homo sapiens) (UniProt Q02750); conditions: at 1 µM
[4] = target: Misshapen-like kinase 1 (Homo sapiens) (UniProt Q8N4C8); conditions: at 0.1 µM
[5] = target: Misshapen-like kinase 1 (Homo sapiens) (UniProt Q8N4C8); conditions: at 1 µM
[6] = target: T1, Serine/threonine-protein kinase 4 (Homo sapiens) (UniProt Q13043); conditions: at 0.1 µM
T1 sequence (whole entry): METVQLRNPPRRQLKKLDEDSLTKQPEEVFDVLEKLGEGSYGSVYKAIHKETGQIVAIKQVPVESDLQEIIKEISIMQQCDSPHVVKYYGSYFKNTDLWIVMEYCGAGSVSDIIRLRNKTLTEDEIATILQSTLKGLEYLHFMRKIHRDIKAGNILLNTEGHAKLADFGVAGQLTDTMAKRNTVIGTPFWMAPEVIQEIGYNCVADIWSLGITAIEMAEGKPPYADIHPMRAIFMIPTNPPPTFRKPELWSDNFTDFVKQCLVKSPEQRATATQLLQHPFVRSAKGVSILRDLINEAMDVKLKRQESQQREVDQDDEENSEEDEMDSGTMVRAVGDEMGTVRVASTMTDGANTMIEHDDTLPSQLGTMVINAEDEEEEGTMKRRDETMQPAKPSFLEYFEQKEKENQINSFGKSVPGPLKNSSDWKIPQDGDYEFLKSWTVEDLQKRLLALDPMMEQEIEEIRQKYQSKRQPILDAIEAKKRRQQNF

[7] = target: T1, Serine/threonine-protein kinase 4 (Homo sapiens); conditions: at 1 µM
[8] = target: T2, Serine/threonine-protein kinase 3 (Homo sapiens) (UniProt Q13188); conditions: at 0.1 µM
T2 sequence (whole entry): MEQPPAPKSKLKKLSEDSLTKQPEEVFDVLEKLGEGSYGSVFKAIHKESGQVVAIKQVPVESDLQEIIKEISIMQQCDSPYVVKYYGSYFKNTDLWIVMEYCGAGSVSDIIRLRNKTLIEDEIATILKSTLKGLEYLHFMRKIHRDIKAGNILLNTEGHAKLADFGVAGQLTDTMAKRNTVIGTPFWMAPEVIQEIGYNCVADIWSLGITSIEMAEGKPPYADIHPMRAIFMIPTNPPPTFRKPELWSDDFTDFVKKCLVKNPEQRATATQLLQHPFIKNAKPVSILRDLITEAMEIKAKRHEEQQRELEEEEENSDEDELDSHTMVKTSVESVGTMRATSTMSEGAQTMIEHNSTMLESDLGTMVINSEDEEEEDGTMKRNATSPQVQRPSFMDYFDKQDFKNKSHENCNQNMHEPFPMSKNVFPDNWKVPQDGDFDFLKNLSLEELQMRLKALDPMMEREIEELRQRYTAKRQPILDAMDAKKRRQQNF

[9] = target: T2, Serine/threonine-protein kinase 3 (Homo sapiens); conditions: at 1 µM
[10] = target: Serine/threonine-protein kinase 26 (Homo sapiens) (UniProt Q9P289); conditions: at 0.1 µM
[11] = target: Serine/threonine-protein kinase 26 (Homo sapiens) (UniProt Q9P289); conditions: at 1 µM
[12] = target: Serine/threonine-protein kinase PAK 1 (Homo sapiens) (UniProt Q13153); conditions: at 0.1 µM
[13] = target: Serine/threonine-protein kinase PAK 1 (Homo sapiens) (UniProt Q13153); conditions: at 1 µM
[14] = target: Serine/threonine-protein kinase PAK 2 (Homo sapiens) (UniProt Q13177); conditions: at 0.1 µM
[15] = target: Serine/threonine-protein kinase PAK 2 (Homo sapiens) (UniProt Q13177); conditions: at 1 µM
[16] = target: Serine/threonine-protein kinase PAK 3 (Homo sapiens) (UniProt O75914); conditions: at 0.1 µM
[17] = target: Serine/threonine-protein kinase PAK 3 (Homo sapiens) (UniProt O75914); conditions: at 1 µM
[18] = target: Serine/threonine-protein kinase PAK 5 (Homo sapiens) (UniProt Q9P286); conditions: at 0.1 µM
[19] = target: Serine/threonine-protein kinase PAK 5 (Homo sapiens) (UniProt Q9P286); conditions: at 1 µM
[20] = target: Serine/threonine-protein kinase PAK 6 (Homo sapiens) (UniProt Q9NQU5); conditions: at 0.1 µM;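 further: mean PAK6 inhibition reported from the GSK PKIS screen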
Chain of Serine/threonine-protein kinase PAK 6 (Homo sapiens) (Q9NQU5 whole entry, looked up): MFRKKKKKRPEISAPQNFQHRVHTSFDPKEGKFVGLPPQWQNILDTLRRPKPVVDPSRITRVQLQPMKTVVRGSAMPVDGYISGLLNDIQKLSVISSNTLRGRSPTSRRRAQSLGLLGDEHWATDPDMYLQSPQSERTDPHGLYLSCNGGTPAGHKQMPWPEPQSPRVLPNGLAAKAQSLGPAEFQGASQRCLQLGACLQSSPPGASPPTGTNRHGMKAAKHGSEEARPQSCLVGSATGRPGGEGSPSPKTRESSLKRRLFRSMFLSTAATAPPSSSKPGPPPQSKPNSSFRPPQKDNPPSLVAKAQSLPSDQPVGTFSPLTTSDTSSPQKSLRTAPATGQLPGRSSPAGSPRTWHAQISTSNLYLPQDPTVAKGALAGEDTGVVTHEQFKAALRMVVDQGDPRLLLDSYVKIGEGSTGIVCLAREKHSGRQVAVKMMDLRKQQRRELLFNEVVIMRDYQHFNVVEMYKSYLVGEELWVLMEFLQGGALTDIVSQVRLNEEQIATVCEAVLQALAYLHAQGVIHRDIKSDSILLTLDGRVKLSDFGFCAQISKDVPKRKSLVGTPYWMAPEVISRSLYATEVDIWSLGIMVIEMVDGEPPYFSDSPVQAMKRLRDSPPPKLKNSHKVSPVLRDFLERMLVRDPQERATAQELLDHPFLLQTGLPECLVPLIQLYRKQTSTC

Chain of Mitogen-activated protein kinase kinase kinase kinase 4 (Homo sapiens) (O95819 2-1239 limits assumed): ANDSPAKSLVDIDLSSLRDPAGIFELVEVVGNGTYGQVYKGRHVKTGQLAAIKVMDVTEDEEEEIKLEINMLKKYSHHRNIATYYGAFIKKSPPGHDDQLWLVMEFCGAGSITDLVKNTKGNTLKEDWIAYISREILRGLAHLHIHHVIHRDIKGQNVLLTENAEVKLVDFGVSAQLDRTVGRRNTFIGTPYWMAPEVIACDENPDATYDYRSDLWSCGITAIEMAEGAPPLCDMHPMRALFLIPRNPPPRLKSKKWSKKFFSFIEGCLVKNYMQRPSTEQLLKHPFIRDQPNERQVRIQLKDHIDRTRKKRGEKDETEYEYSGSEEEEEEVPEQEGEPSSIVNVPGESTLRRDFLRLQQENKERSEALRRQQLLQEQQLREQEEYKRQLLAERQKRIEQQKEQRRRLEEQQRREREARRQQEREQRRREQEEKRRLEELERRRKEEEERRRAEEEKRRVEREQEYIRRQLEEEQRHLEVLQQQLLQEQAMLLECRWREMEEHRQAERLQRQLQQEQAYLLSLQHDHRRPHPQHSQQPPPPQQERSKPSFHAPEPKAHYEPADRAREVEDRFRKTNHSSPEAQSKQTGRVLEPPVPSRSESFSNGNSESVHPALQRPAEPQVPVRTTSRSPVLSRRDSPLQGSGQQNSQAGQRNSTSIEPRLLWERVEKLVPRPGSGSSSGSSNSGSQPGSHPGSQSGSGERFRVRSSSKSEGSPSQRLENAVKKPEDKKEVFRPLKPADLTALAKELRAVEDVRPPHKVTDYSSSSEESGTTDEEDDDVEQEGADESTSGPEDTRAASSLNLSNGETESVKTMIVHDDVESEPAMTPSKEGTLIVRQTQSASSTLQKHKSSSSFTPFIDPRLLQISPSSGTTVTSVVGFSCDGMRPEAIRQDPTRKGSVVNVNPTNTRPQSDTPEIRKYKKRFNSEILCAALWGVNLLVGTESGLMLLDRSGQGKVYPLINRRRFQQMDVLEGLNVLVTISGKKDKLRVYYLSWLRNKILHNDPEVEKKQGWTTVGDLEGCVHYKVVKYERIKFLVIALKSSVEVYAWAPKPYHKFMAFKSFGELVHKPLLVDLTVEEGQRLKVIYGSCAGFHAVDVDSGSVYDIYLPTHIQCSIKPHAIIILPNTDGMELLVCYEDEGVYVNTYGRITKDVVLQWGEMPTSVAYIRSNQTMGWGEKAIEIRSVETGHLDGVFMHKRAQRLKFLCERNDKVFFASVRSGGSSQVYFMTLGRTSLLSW
Chain of Serine/threonine-protein kinase PAK 5 (Homo sapiens) (Q9P286 whole entry, looked up): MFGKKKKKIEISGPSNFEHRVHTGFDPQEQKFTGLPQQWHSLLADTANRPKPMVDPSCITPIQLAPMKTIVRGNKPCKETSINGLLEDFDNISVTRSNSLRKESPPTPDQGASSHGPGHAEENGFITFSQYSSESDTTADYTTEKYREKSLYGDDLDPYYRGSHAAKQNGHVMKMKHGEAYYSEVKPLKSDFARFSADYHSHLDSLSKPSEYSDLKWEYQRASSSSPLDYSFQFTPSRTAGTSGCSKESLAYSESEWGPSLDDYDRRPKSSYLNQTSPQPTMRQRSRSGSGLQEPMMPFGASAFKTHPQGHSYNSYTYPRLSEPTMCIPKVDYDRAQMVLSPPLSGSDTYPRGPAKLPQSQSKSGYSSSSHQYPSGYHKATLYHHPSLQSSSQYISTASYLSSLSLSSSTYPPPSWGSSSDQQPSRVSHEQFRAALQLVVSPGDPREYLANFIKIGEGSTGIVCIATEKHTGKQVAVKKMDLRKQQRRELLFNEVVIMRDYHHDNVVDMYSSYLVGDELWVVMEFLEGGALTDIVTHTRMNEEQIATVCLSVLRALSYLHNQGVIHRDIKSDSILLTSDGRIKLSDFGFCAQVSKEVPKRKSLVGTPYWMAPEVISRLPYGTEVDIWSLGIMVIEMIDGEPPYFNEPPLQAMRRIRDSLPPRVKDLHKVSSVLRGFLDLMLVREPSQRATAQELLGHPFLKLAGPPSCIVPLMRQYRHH
Chain of Serine/threonine-protein kinase PAK 2 (Homo sapiens) (Q13177 whole entry): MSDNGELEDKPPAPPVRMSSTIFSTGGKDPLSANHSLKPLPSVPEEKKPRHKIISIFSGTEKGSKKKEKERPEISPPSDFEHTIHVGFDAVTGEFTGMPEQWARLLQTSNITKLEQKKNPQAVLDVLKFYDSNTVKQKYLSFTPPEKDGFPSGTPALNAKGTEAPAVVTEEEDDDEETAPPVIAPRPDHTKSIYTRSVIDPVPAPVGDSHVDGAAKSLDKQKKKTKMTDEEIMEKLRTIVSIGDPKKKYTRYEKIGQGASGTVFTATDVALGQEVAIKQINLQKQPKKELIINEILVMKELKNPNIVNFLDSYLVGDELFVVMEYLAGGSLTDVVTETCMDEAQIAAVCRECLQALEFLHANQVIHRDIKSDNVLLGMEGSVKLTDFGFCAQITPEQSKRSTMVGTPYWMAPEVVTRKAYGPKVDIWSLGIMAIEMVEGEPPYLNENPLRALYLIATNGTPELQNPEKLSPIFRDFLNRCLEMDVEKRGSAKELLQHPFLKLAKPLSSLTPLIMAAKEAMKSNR
Chain of Serine/threonine-protein kinase PAK 1 (Homo sapiens) (Q13153 whole entry): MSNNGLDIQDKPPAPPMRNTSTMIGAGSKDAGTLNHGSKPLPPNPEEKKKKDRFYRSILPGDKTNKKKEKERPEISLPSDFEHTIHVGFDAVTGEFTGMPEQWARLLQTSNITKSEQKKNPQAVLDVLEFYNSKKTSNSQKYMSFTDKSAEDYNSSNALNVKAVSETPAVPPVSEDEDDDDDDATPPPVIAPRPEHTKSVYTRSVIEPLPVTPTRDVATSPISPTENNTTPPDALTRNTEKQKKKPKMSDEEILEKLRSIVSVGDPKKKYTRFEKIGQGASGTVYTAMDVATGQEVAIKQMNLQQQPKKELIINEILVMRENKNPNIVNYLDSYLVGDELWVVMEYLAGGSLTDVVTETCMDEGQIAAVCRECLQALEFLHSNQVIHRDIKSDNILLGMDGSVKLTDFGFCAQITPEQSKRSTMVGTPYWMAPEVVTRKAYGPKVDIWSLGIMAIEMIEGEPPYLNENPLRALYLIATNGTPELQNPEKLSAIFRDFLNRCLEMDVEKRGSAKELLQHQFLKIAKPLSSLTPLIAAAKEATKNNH
Chain of Misshapen-like kinase 1 (Homo sapiens) (Q8N4C8 whole entry, looked up): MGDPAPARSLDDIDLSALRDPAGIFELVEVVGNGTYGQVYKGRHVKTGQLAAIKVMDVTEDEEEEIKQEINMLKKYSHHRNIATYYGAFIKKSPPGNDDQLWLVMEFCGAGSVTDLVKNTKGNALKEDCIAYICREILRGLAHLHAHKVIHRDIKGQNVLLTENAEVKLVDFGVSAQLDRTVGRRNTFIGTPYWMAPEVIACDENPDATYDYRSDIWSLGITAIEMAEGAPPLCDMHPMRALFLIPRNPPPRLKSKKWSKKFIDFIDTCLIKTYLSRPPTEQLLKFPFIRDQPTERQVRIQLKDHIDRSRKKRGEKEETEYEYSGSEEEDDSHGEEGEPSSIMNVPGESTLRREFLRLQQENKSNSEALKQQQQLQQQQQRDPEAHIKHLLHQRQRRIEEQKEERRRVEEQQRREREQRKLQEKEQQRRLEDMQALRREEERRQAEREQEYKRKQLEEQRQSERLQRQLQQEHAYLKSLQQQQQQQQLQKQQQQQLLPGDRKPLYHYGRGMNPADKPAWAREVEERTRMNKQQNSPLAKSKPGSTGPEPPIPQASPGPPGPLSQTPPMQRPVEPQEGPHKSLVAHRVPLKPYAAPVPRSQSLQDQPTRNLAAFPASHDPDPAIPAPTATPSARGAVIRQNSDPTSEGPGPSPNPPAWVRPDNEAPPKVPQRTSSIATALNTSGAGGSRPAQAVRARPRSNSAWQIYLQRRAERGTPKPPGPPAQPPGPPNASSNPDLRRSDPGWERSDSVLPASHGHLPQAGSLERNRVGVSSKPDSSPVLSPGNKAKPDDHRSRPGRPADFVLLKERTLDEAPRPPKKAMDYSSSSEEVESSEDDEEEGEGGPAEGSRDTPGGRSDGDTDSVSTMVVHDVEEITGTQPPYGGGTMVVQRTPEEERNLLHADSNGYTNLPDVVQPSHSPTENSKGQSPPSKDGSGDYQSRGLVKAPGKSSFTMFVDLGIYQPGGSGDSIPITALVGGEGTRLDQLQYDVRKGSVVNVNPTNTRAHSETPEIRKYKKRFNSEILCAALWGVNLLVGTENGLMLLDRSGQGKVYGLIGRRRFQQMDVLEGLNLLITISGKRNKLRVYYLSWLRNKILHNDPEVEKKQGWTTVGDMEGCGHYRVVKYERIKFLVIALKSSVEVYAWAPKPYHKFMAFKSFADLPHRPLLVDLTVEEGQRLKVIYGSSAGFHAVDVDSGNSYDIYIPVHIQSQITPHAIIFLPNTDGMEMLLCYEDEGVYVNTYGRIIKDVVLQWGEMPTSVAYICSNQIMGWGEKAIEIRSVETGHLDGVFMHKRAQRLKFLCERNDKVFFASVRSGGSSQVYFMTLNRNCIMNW

Row | SMILES | inhibition [1] [%] | inhibition [2] [%] | inhibition [3] [%] | inhibition [4] [%] | inhibition [5] [%] | inhibition [6] [%] | inhibition [7] [%] | inhibition [8] [%] | inhibition [9] [%] | inhibition [10] [%] | inhibition [11] [%] | inhibition [12] [%] | inhibition [13] [%] | inhibition [14] [%] | inhibition [15] [%] | inhibition [16] [%] | inhibition [17] [%] | inhibition [18] [%] | inhibition [19] [%] | inhibition [20] [%]
1 | COc1cccc(-n2ncc3c(N/N=C/c4ccncc4)ncnc32)c1 | 67.7 | 7.89 | 7.23 | 16.2 | 55.4 | 9.07 | 12.8 | 5.41 | 10.7 | 0.95 | 7.18 | 5.78 | 7.75 | 3.04 | 2.37 | 5.73 | 5.78 | 0.19 | 6.09 | -2.81
2 | NS(=O)(=O)c1ccc(-c2ccc3c(NC(=O)C4CC4)n[nH]c3c2)cc1 | 5.23 | 1.7 | 2 | 3.12 | 4.48 | 3.07 | 5.91 | 4.35 | 5.17 | 0.02 | -2.58 | 6.54 | 2.13 | 1.52 | 2.07 | 2.48 | 4.17 | 1.07 | 2.99 | 7.47
3 | Fc1ccc(-c2ncn(C3CCNCC3)c2-c2ccnc(Oc3ccccc3)n2)cc1 | 6.15 | 1.34 | 3.93 | 2.7 | 6.65 | 0.94 | 1.85 | 1.01 | 2.48 | -0.85 | 0.32 | 3.79 | 1.88 | 0.54 | 1.48 | 1.85 | 3.31 | 2.66 | 2.03 | -8.85
4 | CCn1c(-c2nonc2N)nc2c(C#CC(C)(C)O)ncc(OCC3CCNCC3)c21 | 17.6 | 5.08 | 4.1 | 5.98 | 13.3 | 8.62 | 16.3 | 8.69 | 14.7 | 0.23 | 3.31 | 5.46 | 7.18 | 2.42 | 12.7 | 5.37 | 7.15 | 48.8 | 76 | 19.2
5 | Nc1nonc1-c1nc2cnccc2n1C1CCCCC1 | 46.2 | 0.13 | 7.67 | 2.02 | 31.4 | 0.54 | 18.5 | -0.2 | 13.8 | 0.77 | 3.95 | -0.52 | -1.25 | -2.06 | -1.54 | -3.57 | -2.19 | -7.66 | -4.63 | -0.28
6 | COc1cc2c(cc1Nc1nc(Nc3ccsc3C(N)=O)c3cc[nH]c3n1)N(C(=O)CN(C)C)CCC2 | 14.9 | -3.96 | -5.54 | 13.3 | 17 | 1.72 | 8.27 |  |  | 1.14 | 0.17 | -0.61 | 0.73 | 1.88 | 2.11 | 3.92 | 7.24 | -1 | -3.49 | 4.98
7 | CCn1c(-c2nonc2N)nc2c(C#CC(C)(C)O)nc(O[C@@H](CN)c3ccccc3)cc21 | 20.4 | -0.01 | 6.28 | 2.21 | 11 | 3.02 | 15.9 | 1.12 |  | 1.22 | 10.8 | 0.39 | 14 | 7.41 | 48.9 | -0.59 | 15.6 | 49.1 | 62.2 | 59.9
8 | COc1cccc(COc2cc(-n3cnc4ccccc43)sc2C(N)=O)c1 | 18.5 | 0.36 | 0.58 | 3.1 | 16.3 | -1.11 | 2.62 | 0.35 | 1.4 | 1.25 | -1.08 | 0.1 | 2.97 | 0.38 | 0.1 | 0.88 | 1.18 | -2.95 | -5.64 | 1.2
9 | CCn1c(-c2nonc2N)nc2c(C#CCN)ncc(OCCCN)c21 | 6.77 | -2.28 | -2.9 | -0.45 | 11.5 | 2 | 5.35 | 2.31 | 6.61 | 1.82 | 2.79 | -1.61 | 2.32 | -1.05 | -1.34 | -1.06 | -0.65 | 3.08 | 3.52 | 17
10 | NC(=O)c1sc(-n2cnc3cc(C(F)(F)F)ccc32)cc1OCc1ccccc1Br | 12.4 | 2.56 | 1.52 | 4.93 | 11.4 | 1.82 | 2.83 | 1.31 | 2.28 | 1.54 | 3.19 | 1.15 | 2.03 | -0.71 | -1.57 | 1.59 | 0.61 | 1.54 | 0.39 | 3.56
11 | CCn1c(-c2nonc2N)nc2c(C#CC(C)(C)O)ncc(OC[C@@H]3CCCN3)c21 | 2.54 | 1.6 | 0.19 | 0.63 | 0.93 | 0.46 | 2.14 | 0.87 | 2.41 | 0.78 | -0.64 | -0.64 | 7.58 | 1.99 | 16.6 | 0.61 | 4.06 | 12.6 | 49.8 | 19.1
12 | Cc1cc(-c2ccco2)cc(C)c1/C=C/c1cncc(-c2nn[nH]n2)c1 | -0.27 | 3.02 | 3.14 | 1.5 | 0.04 | 0.26 | 0.16 | -0.6 | 0.69 | 1.06 | 11.6 | 1.26 | 2.13 | -1.09 | -0.44 | 0.76 | 0.92 | -7.1 | -2.25 | 5.79
13 | NS(=O)(=O)c1ccc(N/C=C2\C(=O)Nc3ccc4ncsc4c32)cc1 | 76.9 | 8.75 | 42.9 | 45.2 | 76.9 | 70.2 | 75.2 | 65.1 | 73.7 | 42.6 | 74.5 | 4.98 | 7.33 | 1.87 | 2.66 | 5.48 | 5.62 | 2.66 | 4.51 | -9.73
14 | COc1cc(C=NNc2ncnc3c2cnn3Cc2ccccc2)ccc1O | 7.51 | -3.29 | -4.65 | -2.43 | 5.48 | -3.73 | -2.3 | -4.05 | -0.82 | 1.58 | 2.28 | 0.64 | -2.75 | -2.02 | -0.63 | -5.99 | -4.57 |  | -5.56 | -0.81
